# PubChem BioAssay AID1794808 (University of Kansas High Throughput Screening Laboratory, 2022)
# The whole screen tested about 210,000 compounds, of which about 520 (0.25%) were called active. Only a selection was taken, and actives are over-represented in it overall. A number with no mark means an inactive call. Cut-off read from the data, not from the text of the source: active = inhibition above about 50%; inactive = the rest.
# System: Plasmodium falciparum apicoplast DNA polymerase (apPOL)
# Assay: Pf-apPOL inhibitors, biochemical, fluorescence (AID 1794808)
# Conditions: Recombinant Pf-apPOL, molecular beacon fluorescence, 1.5 h; at 10 µM; stronger effect = higher value
row,Structure (SMILES),inhibition
1,Cc1cccc(S(=O)(=O)N2CCSC2c2ccccc2)c1 (configuration not stated),95.2% (active)
2,Cc1ccc(C(=O)N2CCN(c3ccc(F)c(Cl)c3)C(=O)C2C)cc1 (configuration not stated),69.1% (active)
3,COc1ccc(-c2cc(=O)n(CCNC(=O)Cn3cnc4ccccc4c3=O)cn2)cc1,-6.7%
4,O=C(c1ccc(OCC2CCCN(C(=O)c3ccccn3)C2)cc1)N1CCCC1 (configuration not stated),3.1%
5,CCN(CC)C(=O)C1CCCN(Cc2ccccc2OC)C1 (configuration not stated),-2.5%
6,Cc1cccc(NS(=O)(=O)c2c(C)n[nH]c2C)c1C,-1.5%
7,COc1ccc(NC(=O)CCC2CCN(c3cc(NC4CC4)ncn3)CC2)cc1,0.2%
8,O=c1c(O)c(Br)ccc2c(Br)c(O)c(O)c(O)c12,99.5% (active)
9,CC(C)c1nnc(NC(=O)CCCOc2ccc(Cl)cc2)s1,4.4%
10,CCc1c(C)c2ccc(OCC(C)C)cc2oc1=O,-2.3%
11,O=C(c1ccoc1)N1CCCCC1CCN1CCOCC1 (configuration not stated),-2%
12,Cc1nccn1Cc1nc(-c2ccc(F)c(Br)c2)no1,-2.5%
13,CC(C)CNS(=O)(=O)c1ccc2nc(NC(=O)c3ccco3)sc2c1,45.1%
14,COc1ccc(NCN2C(=O)c3cc(Cl)c(Cl)cc3C2=O)cc1,7.8%
15,CC(=O)Nc1ccc(-c2ccc(NC(C)=O)c(Cl)c2)cc1Cl,6.6%
16,COc1ccc(C(=O)N2CCN(c3nc(C(C)C)c4c(c3C#N)CC(C)(C)OC4)CC2)cc1,-3.4%
17,Cc1cccc(N2CCN(C(=O)c3ccc(F)cc3)C(C)C2=O)c1 (configuration not stated),0.4%
18,O=C(NCCCN1CCOCC1)c1cc2c(=O)oc3ccccc3c2s1,1.2%
19,COc1ccc(C2=NOC(C(=O)N3CCCc4ccccc43)C2)cc1OC (configuration not stated),-3.1%
20,CC1(C(=O)O)NC(c2cc(Cl)ccc2O)C2C(=O)N(c3ccc(Cl)cc3)C(=O)C21 (configuration not stated),-9.1%
21,COc1cc(/C=c2\sc3nc(-c4ccc(Cl)cc4)nn3c2=O)cc(OC)c1OC,3.7%
22,CN1/C(=C/C(=O)c2ccc(I)cc2)Sc2ccccc21,-77.1%
23,O=C(NCC1CN(c2ccc3c(c2)OCO3)C(=O)O1)c1ccco1 (configuration not stated),-9.6%
24,O=C(NCCc1ccccc1)C1CCN(CC2CCCCC2)CC1,12.9%
25,CCCCC(NC(C)=O)C(=O)O (configuration not stated),4.1%
26,COc1ccc2nc(SCC(=O)c3ccc(Cl)c(Cl)c3)[nH]c2c1,79.6% (active)
27,COc1cc(OC)c(OC)cc1CN1CCCC1c1cc(C)on1 (configuration not stated),3.3%
